Where “and” joins values, the source holds several entries; their conditions need not be identical. Equal values may be shown once. Inconclusive results are not listed. Calls of active or inactive are those of the source. Unless noted, the call rests on the fitted dose curve; in most records, active means well fitted curve in the direction sought with a large enough effect in the repeat runs; inconclusive means weak or mixed curves; inactive means no such curve, though single readings can be large; an effect the other way counts as inactive or inconclusive.
How the values were obtained:
[1] = qHTS assay to identify small molecule antagonists of the glucocorticoid receptor (GR) signaling pathway - cell viability counter screen (AID 720693); further: nearly all actives have a fitted effect of over 55% in size; further: potency means the concentration at half of the fitted maximal effect
[2] = qHTS assay for identifying genotoxic compounds that show differential cytotoxicity against isogenic chicken DT40 cell lines with known DNA damage response pathways - wild type cell line (AID 743012); further: nearly all actives have a fitted effect of over 60% in size; further: potency means the concentration at half of the fitted maximal effect
How it was run: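 Endpoint: CellTiter-Glo luminescence, 30 min RT. Cells: wild type DT40, 300/well. Exposure: compounds in DMSO, 40 h, 37 C/5% CO2, after ~0.5 h pre-incubation.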

[3] = qHTS assay for identifying genotoxic compounds that show differential cytotoxicity against isogenic chicken DT40 cell lines with known DNA damage response pathways - Rad54/Ku70 mutant cell line (AID 743015); further: nearly all actives have a fitted effect of over 60% in size; further: potency means the concentration at half of the fitted maximal effect
[4] = qHTS assay to identify small molecule antagonists of the androgen receptor (AR) signaling pathway - cell viability counter screen (AID 743033; further: nearly all actives have a fitted effect of over 45% in size; further: potency means the concentration at half of the fitted maximal effect)
[5] = qHTS assay to identify small molecule antagonists of the androgen receptor (AR) signaling pathway using the MDA cell line - cell viability counter screen (AID 743041; further: nearly all actives have a fitted effect of over 45% in size; further: potency means the concentration at half of the fitted maximal effect)
How it was run: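 Cytotoxicity counter screen: MDA-kb2 AR-luc cells, compound + R1881, 16 h, 37C, 0% CO2; CellTiter-Fluor added at 15.5 h, fluorescence read after 30 min.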

[6] = molecular target: Androgen receptor (Homo sapiens) (UniProt P10275); test: qHTS assay to identify small molecule antagonists of the androgen receptor (AR) signaling pathway (AID 743035; active means well fitted inhibition curve with a large enough effect in the signal ratio in the repeat runs, not every such curve was filed as active; the % refers to the signal ratio; further: potency means the concentration at half of the fitted maximal effect)
Androgen receptor (Homo sapiens), sequence (P10275 whole entry, looked up): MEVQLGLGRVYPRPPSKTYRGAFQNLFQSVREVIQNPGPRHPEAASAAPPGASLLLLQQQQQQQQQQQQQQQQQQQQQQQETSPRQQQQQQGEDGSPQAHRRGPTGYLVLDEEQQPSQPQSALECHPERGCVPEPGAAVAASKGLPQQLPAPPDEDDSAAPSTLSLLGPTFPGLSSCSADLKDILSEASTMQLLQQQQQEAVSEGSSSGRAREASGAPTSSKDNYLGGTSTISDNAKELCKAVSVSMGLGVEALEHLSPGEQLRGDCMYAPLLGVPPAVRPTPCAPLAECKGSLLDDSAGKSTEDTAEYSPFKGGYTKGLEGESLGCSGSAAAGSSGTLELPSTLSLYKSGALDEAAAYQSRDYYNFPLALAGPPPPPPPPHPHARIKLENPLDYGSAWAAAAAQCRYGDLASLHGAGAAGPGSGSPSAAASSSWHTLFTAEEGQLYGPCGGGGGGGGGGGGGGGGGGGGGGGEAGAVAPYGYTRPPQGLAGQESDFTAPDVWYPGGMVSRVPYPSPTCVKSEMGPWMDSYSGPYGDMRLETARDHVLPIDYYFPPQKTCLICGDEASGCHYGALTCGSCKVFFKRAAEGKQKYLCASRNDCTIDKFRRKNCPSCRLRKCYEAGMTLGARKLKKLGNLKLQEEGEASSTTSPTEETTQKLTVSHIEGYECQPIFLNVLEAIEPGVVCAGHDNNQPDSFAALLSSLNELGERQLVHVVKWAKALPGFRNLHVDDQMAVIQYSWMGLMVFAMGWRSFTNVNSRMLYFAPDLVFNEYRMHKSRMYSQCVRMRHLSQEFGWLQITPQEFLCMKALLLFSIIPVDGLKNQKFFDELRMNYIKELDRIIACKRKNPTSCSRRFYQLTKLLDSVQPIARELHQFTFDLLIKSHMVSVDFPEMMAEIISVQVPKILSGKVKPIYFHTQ
How it was run: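 R1881 agonist challenge of a HEK293 UAS-beta-lactamase AR reporter line in the presence of compound (16 h, 37C); signal taken as FRET fluorescence after 2 h with LiveBLAzer B/G substrate at room temperature.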

[7] = molecular target: Androgen receptor (Homo sapiens) (UniProt P10275); test: qHTS assay to identify small molecule agonists of the androgen receptor (AR) signaling pathway (AID 743036; active means well fitted activation curve with a large enough effect in the signal ratio in the repeat runs, with a control signal flat, not every such curve was filed as active; the % refers to the signal ratio; further: potency means the concentration at half of the fitted maximal effect)
How it was run: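 Following a 4 h settling period, AR-UAS-bla HEK293 cells were dosed with compounds for 16 h at 37C. A 2 h room-temperature incubation with LiveBLAzer B/G FRET substrate preceded the fluorescence measurement.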

[8] = molecular target: Androgen receptor (Homo sapiens) (UniProt P10275); test: qHTS assay to identify small molecule agonists of the androgen receptor (AR) signaling pathway using the MDA cell line (AID 743040; further: nearly all actives have a fitted effect of over 20% in size)
How it was run: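 Luciferase read-out, ONE-Glo, 30 min RT. Cells: MDA-kb2 AR-luc, MMTV promoter with AR and GR response elements. Compound exposure 16 h, 37C, 0% CO2, after 5 h pre-incubation. qHTS agonist mode.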

[9] = qHTS assay for identifying genotoxic compounds that show differential cytotoxicity against isogenic chicken DT40 cell lines with known DNA damage response pathways - Rev3 mutant cell line (AID 743014); further: nearly all actives have a fitted effect of over 55% in size; further: potency means the concentration at half of the fitted maximal effect
[10] = molecular target: Androgen receptor (Homo sapiens) (UniProt P10275); test: qHTS assay to identify small molecule antagonists of the androgen receptor (AR) signaling pathway using the MDA cell line (AID 743042; further: nearly all actives have a fitted effect of over 55% in size; further: potency means the concentration at half of the fitted maximal effect)
How it was run: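 MDA-kb2 breast carcinoma cells carrying MMTV-luciferase (AR/GR responsive) were co-treated with compounds and the agonist R1881 for 16 h at 37C. Inhibition read as ONE-Glo luminescence; CellTiter-Fluor fluorescence measured in parallel for cytotoxicity.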

Measured: Potency

CCCCCCCC/C=C\CCCCCCCCOCCO
active: [1] 31.9 µM | [2] 5.62 µM | [3] 8.91 µM | [4] 22.6 µM | [5] 14.1 µM

O=C(O)c1ccc(Cl)c(Cl)c1
not listed: [9] | [10]
inactive: all other assays above

COc1ccc(CN2CCN(C(c3ccc(F)cc3)c3ccc(F)cc3)CC2)c(OC)c1OC
active: [2] 3.76 µM | [3] 6.68 µM | [4] 23.9 µM
inactive: [1]

COC(=O)C1=C(C)NC(C)=C(C(=O)OCC(C)C)C1c1ccccc1[N+](=O)[O-] (stereo unspecified)
active: [2] 5.31 µM and 3.86 µM | [3] 8.41 µM and 5.45 µM | [4] 43.6 µM
inactive: [1]

O=[N+]([O-])c1ccccc1Nc1ccccc1
inactive: [1] | [2] | [3] | [4] | [5]

CCC(C)(C)C1CCCCC1OC(C)=O (stereo unspecified)
inactive: [1] | [2] | [3] | [5]

O=C(Oc1ccccc1)c1ccccc1C(=O)Oc1ccccc1
inactive: [1] | [8]
active: [2] 19.3 µM | [9] 34.4 µM | [6] 49 µM | [10] 54.5 µM

CCCCCCCC[N+](CCCCCCCC)(CCCCCCCC)CCCCCCCC
active: [1] 7.75 µM | [2] 2.43 µM | [9] 1.37 µM | [4] 0.308 µM | [5] 4.32 µM

O=C1CCCc2c1cc1ccc3cccc4ccc2c1c34
active: [7] 14 µM
not listed: [6] | [9]
inactive: all other assays above

Cc1cc(O)c2ccccc2c1O
active: [2] 29.8 µM | [3] 29.8 µM
not listed: [7] | [9]
inactive: all other assays above

CN(C)[C@@H]1C(=O)C(C(N)=O)=C(O)[C@@]2(O)C(=O)C3=C(O)c4c(O)ccc(Cl)c4[C@@H](O)[C@H]3C[C@@H]12
inactive: [1] | [2] | [3] | [4] | [5]

CCCC/C=C/CCCCO
inactive: [1] | [2] | [3] | [4] | [5]

O=C1c2ccccc2Cc2ccccc21
inactive: [1] | [2] | [9] | [4] | [5]

O=C(N/N=C/c1ccccc1O)c1ccncc1
inactive: [1] | [5]
active: [2] 4.22 µM | [9] 2.98 µM

N=C1N=C(N)c2cc3ccccc3cc21
active: [1] 21.9 µM | [2] 9.69 µM | [3] 27.3 µM

Cc1cc2c(cc1C(F)(F)F)N(C(=O)Nc1ccc(Oc3cccnc3C)nc1)CC2
inactive: [1] | [4]
active: [2] 1.24 µM | [3] 22 µM

CCCCC(CC)CN=C(N)NC(N)=NCCCCCCN=C(N)NC(N)=NCC(CC)CCCC (stereo unspecified)
active: [1] 19 µM | [2] 8.41 µM | [3] 10.6 µM | [4] 13.4 µM | [5] 26.6 µM | [10] 16.8 µM
inactive: [8]

Cc1cc(CCN2CCN(c3nsc4ccccc34)CC2)cc2c1NC(=O)CC2(C)C
inactive: [8]
active: [1] 49 µM | [2] 3.06 µM | [3] 4.86 µM | [4] 13.8 µM | [5] 48.6 µM | [10] 15.4 µM

CCCCCCCC[P+](CCCCCCCC)(CCCCCCCC)CCCCCCCC
active: [1] 6.13 µM | [2] 5.42 µM | [9] 5.42 µM | [5] 6.08 µM

CC(C)(C)CC(C)(C)c1ccc(OCCOCC[N+](C)(C)Cc2ccccc2)cc1
active: [1] 19.5 µM | [2] 668 nM and 1.53 µM | [9] 841 nM and 968 nM | [5] 24.8 µM and 38.5 µM

CNC(=O)c1ccccc1
inactive: [1] | [2] | [3] | [4] | [5]

NC(=O)NS(=O)(=O)c1ccc(N)cc1
inactive: [1] | [2] | [3] | [5]

CCN(Cc1cccnc1)C(=O)c1cccc(Cl)c1[C@]1(C)C(=O)N(Cc2ccc(OC)cc2OC)c2ccc(Cl)cc21
inactive: [1] | [8]
active: [2] 5.09 µM | [9] 7.19 µM | [10] 12.8 µM

Cc1cc(O)c(C(C)(C)C)cc1Sc1cc(C(C)(C)C)c(O)cc1C
inactive: [8]
active: [1] 10.9 µM | [2] 21.6 µM | [3] 12.2 µM | [4] 15.5 µM | [5] 38.5 µM | [10] 24.3 µM

CCCCCCCCCCCCc1ccc(O)cc1
active: [1] 21.9 µM | [2] 10.9 µM | [3] 12.2 µM | [4] 34.7 µM | [5] 54.5 µM

Nc1ccc2cc(S(=O)(=O)O)cc(O)c2c1N=Nc1ccccc1C(F)(F)F
inactive: [1] | [2] | [3] | [4]

CCCCCCCCCCCCCCCC(=O)OC[C@H](O)[C@H]1OC(=O)C(O)=C1O
not listed: [9]
inactive: all other assays above

Nc1ccccc1O
active: [2] 7.59 µM | [3] 5.38 µM | [5] 53.8 µM
inactive: [1] | [4]

CCCN(CCC)c1c([N+](=O)[O-])cc(C(F)(F)F)c(N)c1[N+](=O)[O-]
active: [1] 48.9 µM | [2] 12.2 µM | [3] 12.2 µM | [5] 60.9 µM

NC(=O)CC[C@@H]1NC(=O)[C@H](Cc2ccccc2)NC(=O)[C@H](Cc2ccc(O)cc2)NC(=O)CCSSC[C@@H](C(=O)N2CCC[C@H]2C(=O)N[C@@H](CCCN=C(N)N)C(=O)NCC(N)=O)NC(=O)[C@H](CC(N)=O)NC1=O
inactive: [1] | [2] | [3] | [4] | [5]

Oc1ccc2cc(SSc3ccc4cc(O)ccc4c3)ccc2c1
inactive: [1] | [5]
active: [2] 24.3 µM | [3] 24.4 µM and 27.3 µM

CC(=O)SC[C@@H](Cc1ccccc1)C(=O)NCC(=O)OCc1ccccc1
inactive: [1] | [2] | [3] | [4] | [5]

NNc1nc(-c2ccccc2)cs1
inactive: [1] | [2] | [9] | [4] | [5]

CC(C)CCCCCCCCCCCCCCC(=O)O
inactive: [1] | [2] | [3] | [5]
